Screens from PubChem.
Sfp inh: inhibitors of Bacillus subtilis Sfp phosphopantetheinyl transferase; Biochemical Sfp PPTase activity, qHTS; actives 3.5% (n = 310,000); AID 1490; Q9F4F7; Potency, µM, without a hit: largest response in the series, negative = inhibition, actives largely listed as inhibitors;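 also: the enzyme is Sfp with the accession as filed and its product quenches rhodamine fluorescence; 0% = enzyme reaction without inhibitor and -100% = no enzyme wells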
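Fluorescence-quenching assay: 15 nM Sfp-PPTase preincubated 15 min at room temperature with compound, then 5 uM rhodamine-CoA and 12.5 uM BHQ-2-labelled YbbR peptide added. Fluorescence (ex 525/em 598 nm) read at start and after 30 min; difference gives rate.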
HP1b chromo inh: HP1-beta chromodomain-methylated histone interaction inhibition; P83916; Potency, µM (titrated, usually from 114 µM), for the others: top-dose activity change, negative = inhibition, most hits filed as inhibitors; AlphaScreen HP1-beta / biotin-H3K9me3 peptide binding; actives 0.56% (n = 390,000); also: nearly all actives have a fitted effect of over 70% in size
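AlphaScreen: HP1-beta (50 nM) preformed 30 min with biotin-H3(1-18)K9me3 peptide (50 nM) in PBS pH 7.4, 0.01% Tween-20. Compound added for 30 min at RT, then streptavidin donor/nickel chelate acceptor beads (10 ug/mL) for 30 min.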
JMJD2A Tudor: blocks the human JMJD2A Tudor domain | O75164 | AlphaScreen JMJD2A-Tudor / H3K4me3 peptide binding | Potency, µM (titrated, usually from 114 µM), for inactives: at the top dose activity change, negative = inhibition, hits mostly inhibitors | actives 4.4% (n = 390,000) | AID 504339; also: % is scaled to controls: 0 for no effect and ±100 for the full control effect; nearly all actives have a fitted effect of over 50% in size
Target sequence (O75164 whole entry, looked up, the tested form may be a part): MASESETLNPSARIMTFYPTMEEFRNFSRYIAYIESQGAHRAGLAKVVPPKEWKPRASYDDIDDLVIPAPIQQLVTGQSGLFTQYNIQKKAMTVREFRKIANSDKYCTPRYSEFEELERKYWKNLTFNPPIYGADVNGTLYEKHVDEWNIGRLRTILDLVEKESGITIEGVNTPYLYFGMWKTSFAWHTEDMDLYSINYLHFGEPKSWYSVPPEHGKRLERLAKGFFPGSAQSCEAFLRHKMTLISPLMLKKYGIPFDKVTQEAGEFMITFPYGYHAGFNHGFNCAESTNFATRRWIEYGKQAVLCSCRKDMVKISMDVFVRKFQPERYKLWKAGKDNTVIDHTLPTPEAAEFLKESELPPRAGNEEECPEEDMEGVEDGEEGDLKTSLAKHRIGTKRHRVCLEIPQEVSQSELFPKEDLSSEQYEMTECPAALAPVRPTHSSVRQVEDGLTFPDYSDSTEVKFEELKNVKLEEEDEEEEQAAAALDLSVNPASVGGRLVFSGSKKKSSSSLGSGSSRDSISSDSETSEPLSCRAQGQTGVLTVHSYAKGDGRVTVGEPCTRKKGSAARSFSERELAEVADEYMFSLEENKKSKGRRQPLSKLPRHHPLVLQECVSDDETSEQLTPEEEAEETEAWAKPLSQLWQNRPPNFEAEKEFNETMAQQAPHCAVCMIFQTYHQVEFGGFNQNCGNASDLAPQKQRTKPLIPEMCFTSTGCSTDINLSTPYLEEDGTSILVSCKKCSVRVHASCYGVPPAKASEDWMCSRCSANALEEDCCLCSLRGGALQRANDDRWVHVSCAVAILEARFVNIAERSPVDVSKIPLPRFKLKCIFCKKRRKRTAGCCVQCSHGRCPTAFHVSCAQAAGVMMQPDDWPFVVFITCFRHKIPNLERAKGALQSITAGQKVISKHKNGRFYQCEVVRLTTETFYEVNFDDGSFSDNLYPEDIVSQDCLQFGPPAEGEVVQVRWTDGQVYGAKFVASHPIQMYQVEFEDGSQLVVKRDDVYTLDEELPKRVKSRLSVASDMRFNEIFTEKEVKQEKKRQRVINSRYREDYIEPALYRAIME
G9a inh: G9a (human) methyltransferase inhibition; G9a H3K9 monomethylation, AlphaScreen, 2 h; Q96KQ7; AID 504332; actives 8.8% (n = 350,000); Potency, µM (doses to about 102 µM), for the others: at the highest dose activity, negative = inhibition, hits mostly inhibitors; also: % is scaled to controls: 0 for no effect and ±100 for the full control effect; nearly all actives have a fitted effect of over 75% in size
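Step 1: enzyme (final 20 nM) with compound, 15 min RT. Step 2: substrate peptide 500 nM and SAM 20 uM, 2 h RT. Step 3: anti-H3K9me1 antibody and AlphaScreen beads, 10 min, then plate read.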
BAZ2B inh: inhibitors of human BAZ2B bromodomain | Q9UIF8 | AlphaScreen BAZ2B-H3K14Ac peptide displacement | Potency, µM (top dose mostly 114 µM), inactives show top-dose activity change, negative = inhibition, most hits filed as inhibitors | actives 4.4% (n = 360,000); also: % is scaled to controls: 0 for no effect and ±100 for the full control effect; nearly all actives have a fitted effect of over 60% in size
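Multi-concentration screen (max 110 uM) measuring displacement of acetylated histone H3 peptide from BAZ2B by AlphaScreen, using 50 nM protein, 50 nM peptide and 10 ug/mL streptavidin donor plus Ni-chelate acceptor beads.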
An asterisk follows results filed as active; ? = inconclusive; nt = no result shown; ! = repeats disagree; [ ] = dose if it differs, or a comment. In the library only some 12% were active in any assay of this set; here they are far more common. Calls follow the shape of the dose curve; as a rule, active = well fitted curve in the direction sought with a large enough effect; inconclusive = small, poorly fitted or top-dose-only effect, or another doubt; inactive = no such curve, though single readings can be large; an effect the other way counts as inactive or inconclusive. Potency is read from the fitted curve at half-maximal effect.

SMILES	Sfp inh	HP1b chromo inh	JMJD2A Tudor	G9a inh	BAZ2B inh
S=c1[nH]nc(-c2ccc(Cl)cc2)n1/N=C/c1ccco1	-9%	-4%	40µM*	0.89µM*	-26%
CCOC(=O)CN1C(=O)S/C(=C\c2ccc(-c3cccc(C(=O)O)c3C)o2)C1=O	nt	18%	-2%	nt	nt
COc1ccc(N(C)S(=O)(=O)c2ccc(C)cc2)c([N+](=O)[O-])c1	-4%	7%	-27%	?	-29%
CCCCCN(C(=O)CSc1n[nH]c(-c2ccc(C)cc2)n1)c1c(N)n(CCCC)c(=O)[nH]c1=O	nt	20%	-22%	7%[0.501 µM]	9%
Cc1nc(NCc2ccccc2)c2nc(-c3ccccc3)n(CCCN3CCCCC3C)c2n1 (centres undefined)	5%	nt	nt	nt	nt
CCOc1ccc(N2C(=O)CC(Sc3nnnn3-c3ccccc3)C2=O)cc1 (centres undefined)	16µM*	52%	5%	10µM*	-23%
O=C(C1=C[C@@H]2[C@H]3C(=O)N(c4ccccc4Cl)C(=O)[C@H]3[C@@H](C(=O)c3ccc(Cl)cc3)N2C=C1)c1ccccc1	-6%	nt	nt	8.9µM*	-39%
C#CCOCCOCCOCCNc1nc(N2CCN(C(=O)[C@H](CCCCN)n3cc([C@@H](N)C(C)CC)nn3)CC2)nc(N2CCN(C(=O)[C@H](Cc3cc4ccccc4[nH]3)n3cc([C@@H](N)C(C)CC)nn3)CC2)n1 (some centres undefined)	nt	-19%	50µM*	nt	nt
O=C(N/N=C/c1ccc(C(=O)O)cc1)C(=O)N1CCCCCC1	5%	22%	-2%	nt	1%
O=C1CN(c2nc3ccccc3n3cnnc23)CC(=O)N1CCc1ccccc1	1%	31%	-10%	79µM*	-4%
O=c1[nH]c(CNCc2cccnc2)nc2ccccc12	25µM*	6%	-12%	?	-24%
Cn1c(=O)n(-c2cccc(Cl)c2)c(=O)n1C	15%	34%	-8%	7%[59 µM]	4%
S=C(Nc1cccnc1)Nc1cccc2cnccc12	11µM*	-7%	-12%	35µM*	nt
CCOC(=O)c1cc(CC)sc1/N=C/C1C(=O)CC(C)(C)CC1=O	8%	67%	-2%	-2%	-2%
Cc1ccc(C)c(/C(O)=C2\C(=O)C(=O)N(CCCn3ccnc3)C2c2cccnc2)c1 (centres undefined)	5%	21%	56µM*	?	79µM*
S=c1[nH]nc(COc2ccc3c(c2)OCO3)n1-c1ccccc1	40µM*	3%	40µM*	0.71µM*	-34%
CC[C@H](C)[C@H]1O[C@]2(CC[C@@H]1C)C[C@@H]1C[C@@H](C/C=C(\C)[C@H](O[C@@H]3C[C@H](OC)[C@H](O[C@@H]4C[C@H](OC)[C@@H](O)[C@H](C)O4)[C@H](C)O3)[C@@H](C)/C=C/C=C3\CO[C@@H]4[C@H](O)C(C)=C[C@@H](C(=O)O1)[C@]34O)O2	8%	nt	nt	5%[59 µM]	nt
COc1ccccc1C(=O)Nc1ccc(OCC(=O)N2CC(C)OC(C)C2)cc1 (centres undefined)	nt	43%	-1%	4%[12.7 µM]	-10%
CCN(CC)CCN1C(=O)C(=O)/C(=C(/O)c2ccc(C)cc2)C1c1cccnc1 (centres undefined)	24%	57%	-7%	nt	-39%
Oc1ccc(/C=N/N(c2ccccc2)c2ccccc2)cc1O	2%	?	56µM*	-148%	-18%
Cc1cccc(-n2nc3c(c2NC(=O)c2ccco2)CSC3)c1C	40µM*	-26%	50µM*	40µM*	-6%
O=c1cc(NCCO)c2ccccc2o1	-2%	25%	0%	4%	0%
Cc1cccc(NC(=O)CNC(=O)COC(=O)C2CC2C)c1C (centres undefined)	nt	-8%	-20%	nt	nt
CCOC(=O)c1ccc(COC(=O)c2ccc3c(c2)-c2ccccc2C3=O)cc1	3%	24%	-17%	0%[59 µM]	7%
COc1ccc(C(=O)N=c2c(C#N)cc3c(=O)n4cccc(C)c4nc3n2Cc2ccco2)cc1	56µM*	nt	nt	-7%	-1%
SMILES	Sfp inh	HP1b chromo inh	JMJD2A Tudor	G9a inh	BAZ2B inh
OC(COc1ccc2c(c1)OCO2)CN1CCN(c2ccc(F)cc2)CC1 (centres undefined)	10%	31%	-11%	50µM*	?
Cc1ccc(S(=O)(=O)NCCc2cn3ccsc3n2)cc1	nt	15%[57 µM]	-5%	9%[59 µM]	4%
CCOC(=O)CCc1c(C)nc(SCCCn2c(=O)[nH]c3ccccc32)c(C#N)c1C	-94%	25%	28µM*	?	-2%
O=C(NCc1ccccc1C(F)(F)F)C12CN(Cc3ccccc3)CC1C(c1ccc([N+](=O)[O-])cc1)=NO2 (centres undefined)	2.2µM*	16%	-29%	?	47%
CC(=O)C1=C(O)C(=O)N(c2ccc(Br)cn2)C1c1ccc(F)cc1 (centres undefined)	?	20%	1.1µM*	nt	56µM*
Cc1cc(N2CCCC2)nc2ccc(NC(=S)NCCCN3CCC(C)CC3)cc12	10%	7%	-32%	50µM*	nt
COc1ccccc1N(C(=O)c1snc(C(N)=O)c1N)C(C(=O)NC1CCCCC1)c1cccc(OC)c1OC (centres undefined)	6%	2%	-22%	-1%	-2%
C=CCOC(=O)N[C@H](/C(C(=O)OC)=C(\C)NCc1ccccc1)c1cccc(C(F)(F)F)c1	-14%	nt	nt	nt	nt
CCCc1ccc(C(=O)NNc2cc(Cl)ccc2Cl)cc1	-3%	14%	-1%	?	2%
C=CC[n+]1c(-c2ccccc2)csc1NC(C)(C)C	2%	?	-15%	?	50µM*
Nc1cccnc1Sc1ccc([N+](=O)[O-])cn1	?	-16%	1.6µM*	1µM*	-29%
CCN(CC)c1ccc(CC(=O)NC(C)Cc2ccccc2)cc1 (centres undefined)	14%	-5%	-19%	-24%[59 µM]	?
C=C(CO)C1Cc2c(ccc3c(=O)c4c(oc23)COc2cc(OC)c(OC)cc2-4)O1 (centres undefined)	-9%	nt	nt	nt	nt
CC1CCCCC12NC(=O)N(CC(=O)Nc1ccc(OC(F)F)cc1)C2=O (centres undefined)	nt	34%	-8%	nt	nt
CCOC(=O)c1c(-c2ccco2)csc1N	32µM*	?	?	18µM*	-13%
O=C(c1ccco1)N1CCN(C(=O)c2ccccc2OCc2ccccc2)CC1	nt	24%	-3%	nt	nt
CCOc1ccc(S(=O)(=O)NCCC(=O)OC(C)C(=O)N2CCc3ccccc32)cc1 (centres undefined)	-10%	10%	-2%	56%[12.7 µM]	-5%
O=C1NCc2c1c1c3ccccc3[nH]c1c1[nH]c3ccccc3c21	nt	1%[57 µM]	-18%[57.1 µM]	nt	nt
COc1ccc(S(=O)(=O)Nc2ccc(O)c(Sc3ncn[nH]3)c2)cc1	-6%	-1%	-15%	13µM*	-7%
O=c1[nH]c(=O)c2[nH]c(=S)[nH]c2[nH]1	nt	10µM*	2.5µM*	nt	nt
CC1CCC(C(C)C)[C@H](O)C1 (some centres undefined)	10%	nt	nt	-46%[2.33 µM]	nt
Cn1cc(P(=S)(N2CCOCC2)N2CCOCC2)cc1P(=S)(N1CCOCC1)N1CCOCC1	-13%	3%	1%	45µM*	-9%
